A short description of assay [1]: Cellular Toxicity (caspase-3) Renal Proximal Tubule (AID 667).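 Note: cells exposed to compound for 16 hours at 37 °C before detection; 0% = DMSO basal and 100% = 10 µM staurosporine.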 The essentials:
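Caspase-Glo 3/7 read-out, rat primary kidney proximal tubule cells. Compound exposure 16 h, 37 °C; detection after 1 h at RT. Activity scaled to DMSO and 10 uM staurosporine.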

Assay [2] concerns the target Guanine nucleotide-binding protein G(i) subunit alpha-1 (Homo sapiens) (UniProt P63096). The assay is described as follows: qHTS Assay for Inhibitors of RGS12 GoLoco Motif Activity (Green Fluorophore) (AID 879).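 Note: 0% = labeled peptide with Gαi1 and full inhibition = labeled peptide alone without protein; negative values mean loss of peptide binding seen as reduced polarization.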 The gist of the method: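 Fluorescence polarization assay: 50 nM Gαi1 with 10 nM FITC-labeled RGS12 GoLoco peptide in 10 mM Tris pH 7.5, 150 mM NaCl, 0.1 mM GDP, 0.05% NP40, 10 min at room temperature with compound.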
(In general: qHTS replaces the single test concentration by a dilution series.)

A short description of assay [3]: qHTS Assay for Identification of Small Molecule Antagonists for NFkB Signaling Pathway (AID 895; active = well fitted inhibition curve with a large enough effect in the signal ratio, with a control signal flat, not every such curve was filed as active; the % refers to the signal ratio; note: potency is the fitted concentration of half-maximal effect). The essentials:
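ME-180 NFkB-bla cells (beta-lactamase under NFkB response element), plated overnight, treated with compound then 10 pM TNF alpha (about EC50) for 5 hrs at 37 C. LiveBLAzer FRET read at 460/530 nm emission, 405 nm excitation.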

The nature of assay [4]: Confirmation and Secondary Assay for Modulators of Hemoglobin Beta Chain Splicing at IVS2 654 locus (AID 910).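 Note: HeLa cells stably carrying EGFP split by mutant beta-globin IVS2-654 intron; % of control where 0% means no effect.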 The gist of the method: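 HeLa cells stably expressing EGFP interrupted by β-globin IVS2-654 intron, seeded overnight in Opti-MEM/2% FCS, then treated 2 days at 37 °C. Restored splicing read as total peak GFP intensity per well by laser scanning cytometry (488 nm excitation, 500–520 nm emission); 500 nM antisense PNA as control.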

Assay [5] in a line: qHTS Assay for Identification of Small Molecule Agonists for Thrombopoietin (TPO) Signaling Pathway (AID 917). Note: % is set by controls: 0 for no effect and ±100 for the full control effect. The essentials:
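IL-3-dependent murine pro-B Ba/F3 cells, stably transfected with human TPO receptor and GpIIb-promoter luciferase, are incubated 24 hrs at 37 C with test compound and 26 pM TPO; luciferase signal is read after 10 min at room temperature.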

The nature of assay [6]: Cell Viability - LYMP2-001 (AID 921).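 Note: series mostly up to about 92 µM; cells exposed to compound for 24 h at 37 °C; 0% = DMSO only and full inhibition = tetraoctylammonium bromide control wells; nearly all actives have a fitted effect of over 70% in size.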 The gist of the method:
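A lymphoblastoid cell line of human origin was treated with library compounds across a concentration series for 24 hours, and viable cell number was estimated from ATP-driven luciferase light output. Hill modeling gave AC50.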

The target of assay [7] is Muscarinic acetylcholine receptor M1 (Rattus norvegicus) (UniProt P08482). As to the kind of experiment: qHTS Assay for Antagonists of Acetylcholine Muscarinic M1 Receptor: Measurement of IP-One Response (AID 944). Note: nearly all actives have a fitted effect of over 75% in size. Note: potency is the fitted concentration of half-maximal effect. The essentials:
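CHO cells stably expressing rat M1, pretreated 10 min with compound, then stimulated 30 min with carbachol at EC80 (200 nM) in LiCl-containing buffer pH 7.4; IP1 accumulation read by HTRF competition (665/620 nm).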

Assay [8] deals with Pyruvate kinase (Leishmania mexicana) (UniProt Q27686). The assay is described as follows: qHTS Validation Assay for Inhibitors of Leishmania Mexicana Pyruvate Kinase (AID 945).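 Note: 0% = DMSO only neutral control wells.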 The gist of the method:
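LmPYK E451W 0.2 nM; 0.5 mM PEP, 0.1 mM ADP, 7 mM MgCl2, 50 mM KCl, imidazole pH 7.2, 0.01% Tween 20, 0.05% BSA; 1 h RT; PKLight luminescence; DMSO-normalized.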

Assay [9] in a line: MultiTox-Fluor Cytotoxicity Assay - LYMP1-001 - Dead Cells (AID 946). The essentials:
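Cytotoxicity as increased dead-cell protease fluorescence (bis-AAF-R110, 485/520 nm), read 60 min after MultiTox-Fluor reagent. Human lymphoblastoid line exposed 16 h; Hill-fitted AC50, with DMSO as 0% and 15 uM tetraoctylammonium bromide as 100%.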

A short description of assay [10]: MultiTox-Fluor Cytotoxicity Assay - LYMP1-001 - Live Cells (AID 947).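 Note: 0% = DMSO only and full inhibition = tetraoctylammonium bromide control.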
Assay [11] in a line: Cell Viability - LYMP1-002 - Assay at 16 hr (AID 948).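 Note: 0% = DMSO alone and full effect = 92 µM tetraoctylammonium bromide.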 The essentials: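 In this qHTS, lymphoblastoid LYMP1-002 cells (human) receive compounds for 16 hr at 37 C. Viability is taken from CellTiter-Glo ATP luminescence, and AC50 derives from standard Hill fits.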
Assay [12] has as its target Pyruvate kinase PKM (Homo sapiens) (UniProt P14618). The assay is described as follows: qHTS Assay for Activators of Human Muscle Pyruvate Kinase (AID 954; active = well fitted curve in the direction sought with a large enough effect, not every such curve was filed as active;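 note: 0% = uninhibited enzyme and -100% = no enzyme or full thiadiazolimine inhibition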). The essentials: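 Human PKM2 activity is measured as ATP generation, detected by luciferase-coupled luminescence. The enzyme (0.1 nM) acts on 0.5 mM PEP and 0.1 mM ADP for 1 h at ambient temperature; data are normalized to uninhibited and full-inhibition wells.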

Assay [13] can be described thus: MultiTox-Fluor Cytotoxicity Assay - LYMP1-002 - Live Cells (AID 955).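 Note: cells exposed to compound for 16 hours; % is set by controls: 0 for no effect and ±100 for the full control effect.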 The gist of the method: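 Human lymphoblastoid LYMP1-002 cells, 2500/well, treated 16 h at 37 C in complete medium. Live-cell protease activity via GF-AFC fluorescence (Ex/Em 405/510) after 60 min reagent incubation; AC50 from Hill fits.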
Assay [14] has as its target Cytochrome P450 3A4 (Homo sapiens) (UniProt P08684). As to the kind of experiment: qHTS Assay for Inhibitors and Substrates of Cytochrome P450 3A4 (AID 884). Note: series mostly up to about 57 µM; % is set by controls: 0 for no effect and ±100 for the full control effect; nearly all actives have a fitted effect of over 50% in size. The gist of the method: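 20 nM human CYP3A4 with 25 uM Luciferin-PPXE (at KM) in 200 mM KPO4, preincubated 10 min with compound; NADPH regeneration started a 60 min RT reaction. Luciferin detected by luminescence, normalized to 57 uM ketoconazole as full inhibition.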

Assay [15] deals with Muscarinic acetylcholine receptor M1 (Rattus norvegicus) (UniProt P08482). As to the kind of experiment: qHTS Assay for Antagonists of Acetylcholine Muscarinic M1 Receptor: Kinetic Measurement of Intracellular Calcium Response (AID 943). Note: series mostly up to about 35 µM; nearly all actives have a fitted effect of over 75% in size. The gist of the method: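 CHO cells expressing rat M1 receptor, Fluo-4 loaded, preincubated 10 min with compound, then stimulated with EC80 carbachol (100 nM final). Kinetic calcium fluorescence over 4 min; response taken as peak over basal signal.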
Sequence of Muscarinic acetylcholine receptor M1 (Rattus norvegicus) (P08482 whole entry, looked up): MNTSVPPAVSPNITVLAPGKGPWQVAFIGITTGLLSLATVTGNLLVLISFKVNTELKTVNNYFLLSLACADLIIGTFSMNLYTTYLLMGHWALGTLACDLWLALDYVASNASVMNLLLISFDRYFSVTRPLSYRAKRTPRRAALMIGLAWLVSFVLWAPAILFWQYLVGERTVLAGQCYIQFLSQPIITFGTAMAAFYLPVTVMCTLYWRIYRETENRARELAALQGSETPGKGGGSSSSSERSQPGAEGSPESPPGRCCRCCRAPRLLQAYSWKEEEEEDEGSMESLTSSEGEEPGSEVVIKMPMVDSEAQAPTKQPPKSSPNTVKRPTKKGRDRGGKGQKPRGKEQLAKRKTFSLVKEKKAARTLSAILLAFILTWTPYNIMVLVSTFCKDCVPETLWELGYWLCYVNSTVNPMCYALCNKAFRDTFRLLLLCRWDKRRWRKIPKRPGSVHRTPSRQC

The target in assay [16] is Cytochrome P450 2C9 (Homo sapiens) (UniProt P11712). The assay is described as follows: qHTS Assay for Inhibitors and Substrates of Cytochrome P450 2C9 (AID 883). Note: % is set by controls: 0 for no effect and ±100 for the full control effect; nearly all actives have a fitted effect of over 60% in size. The essentials: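 Human CYP2C9 (10nM) with Luciferin-H at 100uM (its KM) in 25mM KPO4; compound preincubated 10 min at 37C, then NADPH regeneration for 60 min at 37C. Luciferin read by luminescence after detection reagent; normalized to 57uM sulphaphenazole as full inhibition.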
Sequence of Cytochrome P450 2C9 (Homo sapiens) (P11712 whole entry, looked up): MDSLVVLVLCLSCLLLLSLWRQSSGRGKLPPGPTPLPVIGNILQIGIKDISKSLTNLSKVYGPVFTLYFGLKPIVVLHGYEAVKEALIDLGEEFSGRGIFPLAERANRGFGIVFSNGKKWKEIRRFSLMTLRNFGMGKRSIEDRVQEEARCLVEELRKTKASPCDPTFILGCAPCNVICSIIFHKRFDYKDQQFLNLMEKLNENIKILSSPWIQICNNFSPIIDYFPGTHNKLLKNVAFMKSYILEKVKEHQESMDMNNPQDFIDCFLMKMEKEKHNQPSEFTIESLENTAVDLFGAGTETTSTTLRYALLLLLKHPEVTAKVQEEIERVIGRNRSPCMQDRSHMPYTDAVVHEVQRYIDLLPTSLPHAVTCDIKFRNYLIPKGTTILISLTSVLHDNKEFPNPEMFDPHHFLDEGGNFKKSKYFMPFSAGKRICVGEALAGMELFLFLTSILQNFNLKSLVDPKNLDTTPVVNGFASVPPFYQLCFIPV

In assay [17] the target is Cytochrome P450 2D6 (Homo sapiens) (UniProt P10635). As to the kind of experiment: qHTS Assay for Inhibitors and Substrates of Cytochrome P450 2D6 (AID 891). Note: nearly all actives have a fitted effect of over 60% in size. Note: potency is the fitted concentration of half-maximal effect. The gist of the method: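 Human CYP2D6 (5 nM) with 30 uM Luciferin-ME EGE (at Km) in 100 mM KPO4, compound preincubated 10 min, then NADPH regeneration system for 60 min at room temperature. Luciferin read by luminescence; normalized to 1.43 uM quinidine.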
Sequence of Cytochrome P450 2D6 (Homo sapiens) (P10635 whole entry, looked up): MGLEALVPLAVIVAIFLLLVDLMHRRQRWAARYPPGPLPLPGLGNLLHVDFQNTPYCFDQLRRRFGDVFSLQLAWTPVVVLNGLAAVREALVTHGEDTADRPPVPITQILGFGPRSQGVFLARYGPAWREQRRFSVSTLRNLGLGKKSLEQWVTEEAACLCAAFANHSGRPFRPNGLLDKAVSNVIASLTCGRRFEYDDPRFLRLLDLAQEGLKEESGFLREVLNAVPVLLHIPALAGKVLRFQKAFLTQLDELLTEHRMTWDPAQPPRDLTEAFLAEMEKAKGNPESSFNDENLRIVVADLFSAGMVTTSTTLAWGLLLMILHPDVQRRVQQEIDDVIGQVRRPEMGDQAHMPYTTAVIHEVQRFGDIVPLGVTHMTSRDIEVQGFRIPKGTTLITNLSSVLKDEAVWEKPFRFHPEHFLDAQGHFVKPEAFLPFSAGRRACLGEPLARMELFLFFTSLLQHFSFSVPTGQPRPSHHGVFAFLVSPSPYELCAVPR

Assay [18] addresses Cytochrome P450 2C19 (Homo sapiens) (UniProt P33261). As to the kind of experiment: qHTS Assay for Inhibitors and Substrates of Cytochrome P450 2C19 (AID 899). Note: nearly all actives have a fitted effect of over 60% in size. Note: potency is the fitted concentration of half-maximal effect. The gist of the method: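 5 nM human CYP2C19 with 10uM Luciferin-H EGE (at KM) in 50mM KPO4, compound preincubated 10 min at 37C, then NADPH regeneration for 60 min at 37C. Luciferin read by luminescence after detection reagent; normalized to 57uM ketoconazole as full inhibition.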

Assay [19] addresses Cytochrome P450 3A4 (Homo sapiens) (UniProt P08684). As to the kind of experiment: qHTS Assay for Activators of Cytochrome P450 3A4 (AID 885). Note: nearly all actives have a fitted effect of over 65% in size. The essentials:
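Signal was normalized against complete inhibition by 57 uM ketoconazole. The reaction used 20nM CYP3A4 with 25uM Luciferin-PPXE, 10-min compound preincubation and a 60-min NADPH-supported step at RT.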

A short description of assay [20]: qHTS Assay for Identification of Small Molecule Agonists for Hypoxia Response Element Signaling Pathway (AID 914; active = well fitted activation curve with a large enough effect in the signal ratio, with a control signal flat, not every such curve was filed as active; the % refers to the signal ratio; note: % of control where 0% means no effect). Conditions: ME-180 HRE-bla reporter, beta-lactamase ratio, CoCl2, 17 h; hits give high values. The gist of the method: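 ME-180 cells carrying an HRE-driven beta-lactamase reporter were treated with compounds in a titration series plus an EC50 level of CoCl2 for 17 h at 37 degrees Celsius; CCF4 readout as the 460nm/530nm ratio gave AC50 values.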

Where “and” joins values, the source holds several entries; their conditions need not be identical. Equal entries are not always repeated. A number with no mark means an inactive call. Records with an inconclusive call do not appear. Calls of active or inactive are those of the source. Unless noted, calls come from the whole dose curve; as a rule, active = well fitted curve in the direction sought with a large enough effect; inconclusive = small, poorly fitted or top-dose-only effect, or another doubt; inactive = no such curve, though single readings can be large; an effect the other way counts as inactive or inconclusive.

Results on 16 compounds are retold here after PubChem BioAssay (NCATS).

Sequence of Guanine nucleotide-binding protein G(i) subunit alpha-1 (Homo sapiens) (P63096 whole entry, looked up): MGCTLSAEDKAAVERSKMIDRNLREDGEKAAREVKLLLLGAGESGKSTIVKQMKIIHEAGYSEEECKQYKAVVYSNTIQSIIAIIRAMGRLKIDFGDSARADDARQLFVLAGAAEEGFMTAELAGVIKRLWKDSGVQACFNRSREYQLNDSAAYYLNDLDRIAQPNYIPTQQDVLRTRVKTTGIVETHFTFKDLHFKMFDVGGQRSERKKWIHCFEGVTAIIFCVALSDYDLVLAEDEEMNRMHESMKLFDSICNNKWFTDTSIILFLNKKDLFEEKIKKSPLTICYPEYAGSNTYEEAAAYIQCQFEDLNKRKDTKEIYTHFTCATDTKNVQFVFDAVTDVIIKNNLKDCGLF
Sequence of Pyruvate kinase (Leishmania mexicana) (Q27686 2-499 E452W): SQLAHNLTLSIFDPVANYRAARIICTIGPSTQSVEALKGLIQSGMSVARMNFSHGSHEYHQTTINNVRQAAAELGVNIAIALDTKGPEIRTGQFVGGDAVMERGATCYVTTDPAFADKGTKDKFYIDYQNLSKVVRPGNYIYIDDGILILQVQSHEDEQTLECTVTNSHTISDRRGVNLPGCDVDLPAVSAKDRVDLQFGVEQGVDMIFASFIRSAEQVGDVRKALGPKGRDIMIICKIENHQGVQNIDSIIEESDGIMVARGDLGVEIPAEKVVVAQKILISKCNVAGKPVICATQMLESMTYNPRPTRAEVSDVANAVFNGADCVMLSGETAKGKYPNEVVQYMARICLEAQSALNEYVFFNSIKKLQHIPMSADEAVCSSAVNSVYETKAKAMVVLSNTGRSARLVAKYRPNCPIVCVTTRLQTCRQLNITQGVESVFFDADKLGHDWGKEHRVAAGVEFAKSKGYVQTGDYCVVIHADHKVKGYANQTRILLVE
Sequence of Cytochrome P450 3A4 (Homo sapiens) (P08684 whole entry, looked up): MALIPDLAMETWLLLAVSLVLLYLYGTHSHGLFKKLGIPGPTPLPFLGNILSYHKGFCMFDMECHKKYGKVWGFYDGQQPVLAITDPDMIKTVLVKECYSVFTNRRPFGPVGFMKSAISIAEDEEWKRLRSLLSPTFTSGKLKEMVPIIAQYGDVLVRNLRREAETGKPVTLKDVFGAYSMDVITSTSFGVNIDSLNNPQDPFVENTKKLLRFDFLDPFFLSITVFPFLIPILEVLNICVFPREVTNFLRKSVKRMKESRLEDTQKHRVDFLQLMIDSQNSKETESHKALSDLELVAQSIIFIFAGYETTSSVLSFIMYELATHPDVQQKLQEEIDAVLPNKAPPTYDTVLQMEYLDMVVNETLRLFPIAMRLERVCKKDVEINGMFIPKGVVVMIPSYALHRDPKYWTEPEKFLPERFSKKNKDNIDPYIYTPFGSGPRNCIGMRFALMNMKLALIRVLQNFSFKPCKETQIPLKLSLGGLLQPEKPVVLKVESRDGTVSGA
Sequence of Pyruvate kinase PKM (Homo sapiens) (P14618 whole entry, looked up): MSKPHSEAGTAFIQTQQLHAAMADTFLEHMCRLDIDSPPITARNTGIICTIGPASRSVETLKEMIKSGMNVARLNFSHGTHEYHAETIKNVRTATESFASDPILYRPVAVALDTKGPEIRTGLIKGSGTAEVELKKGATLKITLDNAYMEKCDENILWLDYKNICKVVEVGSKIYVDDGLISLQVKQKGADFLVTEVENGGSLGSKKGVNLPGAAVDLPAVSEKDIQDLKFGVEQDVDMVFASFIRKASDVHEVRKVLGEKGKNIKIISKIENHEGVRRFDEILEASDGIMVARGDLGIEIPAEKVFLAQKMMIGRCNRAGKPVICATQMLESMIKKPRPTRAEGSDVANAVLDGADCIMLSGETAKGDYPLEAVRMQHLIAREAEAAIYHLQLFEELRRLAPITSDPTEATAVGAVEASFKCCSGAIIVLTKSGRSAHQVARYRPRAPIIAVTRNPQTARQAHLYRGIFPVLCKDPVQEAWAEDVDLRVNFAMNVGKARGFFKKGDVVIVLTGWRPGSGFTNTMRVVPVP
Sequence of Cytochrome P450 2C19 (Homo sapiens) (P33261 whole entry, looked up): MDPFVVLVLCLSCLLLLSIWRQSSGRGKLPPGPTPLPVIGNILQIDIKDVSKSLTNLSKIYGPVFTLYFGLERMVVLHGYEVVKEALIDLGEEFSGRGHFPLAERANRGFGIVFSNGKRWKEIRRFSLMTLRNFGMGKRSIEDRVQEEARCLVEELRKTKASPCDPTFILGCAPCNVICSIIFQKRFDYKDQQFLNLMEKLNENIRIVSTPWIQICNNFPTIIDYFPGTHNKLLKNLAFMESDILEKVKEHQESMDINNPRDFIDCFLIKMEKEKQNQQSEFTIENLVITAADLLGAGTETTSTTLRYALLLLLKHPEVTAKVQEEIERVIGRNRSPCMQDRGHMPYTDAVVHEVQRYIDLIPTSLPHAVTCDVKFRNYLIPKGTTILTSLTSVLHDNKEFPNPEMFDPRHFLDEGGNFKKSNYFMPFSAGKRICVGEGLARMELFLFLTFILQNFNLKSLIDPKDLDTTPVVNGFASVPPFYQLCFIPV

For the compound `CC(C)c1cccc(C(C)C)c1O`, the result in assay [1], in assay [2], in assay [4], in assay [5], in assay [6] and in assay [8] was inactive. The result in [9], in assay [10], in [11], in assay [12] and in assay [13] was inactive. Further, the Potency result in assay [3] and in assay [7] was “inactive” each time.
Regarding `Nc1ccccc1`, the compound was classed as inactive in assay [1], in assay [6], in assay [9], in [10], in [11] and in assay [13]. Besides, the Potency result in [14] was “inactive”.
On to `C[C@]12CCC(=O)C=C1CC[C@@H]1[C@@H]2CC[C@]2(C)C(=O)CC[C@@H]12`, for which the call in assay [1], in assay [2], in assay [5], in assay [6], in assay [15] and in assay [8] was inactive. For the same compound, the call in [9], in assay [10], in [11], in assay [12] and in assay [13] was inactive. Moreover, the Potency entry in assay [14] and in assay [7] was “inactive” throughout.
On to `COC(=O)C(c1ccccc1)C1CCCCN1` (stereo not given), for which the outcome in assay [1], in [6], in assay [9], in [10], in assay [11] and in [13] was inactive. Also, the Potency result in assay [14] is “inactive”.
Take `O=C(O)CCCc1ccc(N(CCCl)CCCl)cc1`: the call in assay [1], in assay [2], in assay [16], in assay [4], in [8] and in [9] was inactive. Moreover, the compound was called inactive in assay [11], in assay [12] and in [13]. Further, the Potency entry in assay [14], in [17] and in assay [18] was “inactive” in each case. For the same compound, the Potency in assay [3] is 8.91 µM (active).
On to `CC(C)NC(C)C`, for which the compound was called inactive in assay [1], in [6], in assay [9], in [10], in assay [11] and in assay [13]. Besides, the Potency entry in [14] is “inactive”.
`C[C@]1(O)CC[C@H]2[C@@H]3CCC4=CC(=O)CC[C@]4(C)[C@@]3(F)[C@@H](O)C[C@@]21C`: the call in [1], in assay [6], in [9], in [10], in assay [11] and in assay [13] was inactive. Moreover, in assay [14], the Potency entry was “inactive”.
With `O=c1[nH]oc2c1CCNC2`, the result in assay [2], in assay [16], in [4], in assay [5], in assay [15] and in [8] was inactive. In assay [12], the result was inactive. For the same compound, the Potency result in assay [14], in assay [3] and in [7] was “inactive” each time.
Consider `COP(=S)(OC)Oc1ccc(SC)c(C)c1`, for which the outcome in assay [1], in [4], in assay [6], in [9], in assay [10] and in assay [11] was inactive. The outcome in [13] was inactive.
For the compound `O=C(CCCN1CCC2(CC1)C(=O)NCN2c1ccccc1)c1ccc(F)cc1`, the call in assay [2], in assay [19], in assay [4], in assay [5], in assay [15] and in [8] was inactive. The call in [12] was inactive. In addition, the Potency in assay [17] was 2.51 µM (active) and 1.58 µM (active); in assay [18] it was 6.31 µM (active). The Potency entry in assay [3] is “inactive”.
As for `COc1cc(-c2ccc(=O)[nH]n2)ccc1OC(F)F`, the compound was classed as inactive in assay [16].
Turning to `Cc1ncsc1CCCl`, the Potency in assay [18] is 7.94 µM (active).
As for `Cn1c(=O)c2[nH]cnc2n(C)c1=O`, the Potency result in assay [18] is “inactive”.
As to `CCC1(CC)C(=O)C=CNC1=O`, in assay [20], the activation was -12.7%.
On the same count and under the same terms, in the case of `COc1c2c(cc3c1OCO3)CCN(C)C2` it was -5.25%.
Regarding `CC(=O)N1CCN(c2ccc(OC[C@H]3CO[C@](Cn4ccnc4)(c4ccc(Cl)cc4Cl)O3)cc2)CC1`, the Potency in assay [7] is 8.91 µM (active).
